This passage reports Potency and activity change, negative = inhibition results from PubChem BioAssay AID1159524 (National Center for Advancing Translational Sciences (NCATS), 2015).

Among all 410,000 compounds or so, about 5,100 (1.2%) were called active. Not shown: some 8% with an inconclusive outcome. Calls follow the shape of the full dose curve; tested in HEK293T cells. What follows is part of a selection rich in actives, with near analogues and random picks from the rest. Where a call stands in place of a potency, no number is given.
Potency is read from the fitted curve at half-maximal effect.

A short description of this test: High Throughput Screening for Foot and Mouth Disease Virus Antivirals. Also: nearly all actives have a fitted effect of over 45% in size. The settings on record: FMDV antiviral cell-based qHTS; series mostly up to 57.9 µM. (In general: Quantitative high-throughput screening tests each substance at several concentrations.)
As for `COc1cc(OC)cc(C(=O)Nc2ccc3nc(Nc4cccc(C(F)(F)F)c4)cc(C)c3c2)c1`, the Potency result is “inactive”. For `CC1=C(C(=O)OCc2ccccc2)C(c2ccco2)n2ncnc2N1` (stereo not given), the Potency was 28.2 µM (active). Regarding `CCN(CC(=O)NC1CCS(=O)(=O)C1)S(=O)(=O)c1ccccc1` (stereo not given), the Potency entry is “inactive”. Turning to `Cc1nc2ccc(NC(=O)c3cccc(S(=O)(=O)N4CCOCC4)c3)cc2s1`, the Potency is 31.6 µM (active). Still for that read-out and setting: the same measure for `COc1cccc(C(=O)NC(=O)Nc2nc(C)cc(C(F)(F)F)n2)c1`: “inactive”.

With `CN1CCN(c2ncc3nc(-c4ccc(Cl)cc4)c(=O)n(-c4ccccc4)c3n2)CC1`, the Potency entry is “inactive”. Turning to `c1cnc(NC2C3CC4CC(C3)CC2C4)nc1` (stereo not given), the Potency result was “inactive”. As for `O=C(O)CCc1cccnc1`, the Potency result was “inactive”. The same measure, in the same setting: the same measure for `COc1ccc(C2=Nc3cc(C)ccc3OC2)cc1`: 14.1 µM (active); for `Cn1c(-c2sccc2OCc2cccc(C(F)(F)F)c2)n[nH]c1=S`: “inactive”; for `Cc1noc(C)c1-c1nc(Nc2ccccc2)c2ccccc2n1`: “inactive”. As to `CCOC(=O)C1=C(c2ccc(OC)cc2)C(=O)c2ccccc2C1=O`, the Potency was 3.55 µM (active). As to `COc1ccc(C)cc1NC(=O)CCc1c(C)nn(-c2ccc(N3CCOCC3)nn2)c1C`, the Potency result was “inactive”. With `N#Cc1cccc(-c2nc3cnc(N4CCNCC4)nc3n(C3CC3)c2=O)c1`, the Potency entry was “inactive”. On to `COc1ccc(CNC(=O)CC2Oc3ccc(C)cc3NC2=O)cc1` (stereo not given), for which the Potency entry was “inactive”.

Take `CCCCn1c(N)c(N(CCOC)C(=O)c2cccc(S(=O)(=O)N(C)c3ccccc3)c2)c(=O)[nH]c1=O`: the Potency result is “inactive”. For the compound `COc1cccc(C(=O)Nc2c3c(nn2-c2cccc(C)c2C)CS(=O)(=O)C3)c1OC`, the Potency entry is “inactive”. As to `Cc1nn(CC(=O)NCC2CCCO2)c(=O)c2cc3ccccc3n12` (stereo not given), the Potency entry was “inactive”. Same read-out and setting: then `CC(C)NC(=O)N1CCCC2(CCN(C(=O)c3cccn3C)CC2)C1`, with “inactive”.

With `COc1ccc(Cn2ccnc2SCC(=O)NCc2ccco2)cc1`, the Potency entry was “inactive”.

As to `Cc1cccc(N2CCC(NCc3c(C(=O)N4CCCCC4)nc4c(C)cccn34)CC2)c1`, the Potency entry was “inactive”. As for `CCN1CCN(C(=O)CCN2C(=O)c3ccccc3C2=O)CC1`, the Potency result is “inactive”.

For `O=C(c1ccccc1Oc1ccccc1)N1CCN(c2ccc(F)cc2)CC1`, the Potency entry was “inactive”. In the case of `Cc1ccc(CC(=O)Nc2cccc(C#N)c2)cc1`, the Potency result is “inactive”.

For the compound `O=C(c1csnn1)N1CCC[C@@]2(CCN(c3cccc(-c4ccccc4)c3)C2)C1`, the Potency entry was “inactive”. Consider `C[C@@]12CCC3C(CC[C@@H]4CC(O)CC[C@@]34C)C1CCC2O` (stereo not given in full), for which the Potency result is “inactive”.

Turning to `CCCCC(O)(CCCC)C(=O)NN(C(=O)CCl)c1ccccc1`, the Potency was 31.6 µM (active).

As for `Cc1cc(NC(=O)CSc2ncc(C(=O)Nc3ccc(Cl)cc3)c(=O)n2C)no1`, the Potency result was “inactive”. On to `COc1ccc(C(=O)Nc2ccccc2C(=O)N/N=C/c2ccc(O)c(OC)c2)cc1`, for which the Potency is 3.98 µM (active).

Turning to `CCc1ccc(NC(=O)CN2C(=O)C(c3ccccc3)=NC23CCCCCC3)cc1`, the Potency result is “inactive”. For the compound `COc1ccccc1-c1cc(C(F)(F)F)nc(S(=O)(=O)CCCC(=O)Nc2cc(C)ccc2O)n1`, the Potency entry was “inactive”. Take `c1ccc2c(NC3C4CC5CC(C4)CC3C5)nc(N3CCOCC3)nc2c1` (stereo not given): the Potency is 25.1 µM (active). With `O=c1n(Cc2cccc(C(F)(F)F)c2)c2ccccc2c2nc(-c3ccccc3)nn12`, the Potency result is “inactive”.

For the compound `O=C(CN1Cc2ccccc2OC(c2ccccc2)C1)N1CCCCC1c1cccnc1` (stereo not given), the Potency result was “inactive”.

`CCn1cc(C(=O)N2CCN(c3cc(C)ccc3C)CC2)c(=O)c2cc(S(=O)(=O)N(C)C3CCCCC3)ccc21`: the Potency result was “inactive”. With `Cc1nc2cnc(Nc3ccccc3)nc2n(C[C@H]2CCCO2)c1=O`, the Potency result was “inactive”. As to `CO[C@H]1[C@H](NC(=O)C(C)C)c2ccccc2C12CCN(Cc1cnc(N(C)C)s1)CC2`, the Potency entry was “inactive”. For the compound `CCOc1ccc(NC(=O)CN(Cc2ccccc2)S(=O)(=O)c2ccc(Cl)cc2)cc1`, the Potency result was “inactive”.

Consider `CCOc1ccccc1C(=O)NCC(c1ccc(N(C)C)cc1)N1CCCC1` (stereo not given), for which the Potency result is “inactive”. On the same count and under the same terms, then `COCCCN1C(=O)c2ccc(C(=O)Nc3ccc(OC)cc3OC)cc2C1=O`, with “inactive”; and `CCc1nc2cccnc2n1-c1ccc(C(=O)O)cc1`, with “inactive”. Same read-out and setting: then `O=C(C(=O)N1CCOc2ccc(CN3CCN(Cc4ccccn4)CC3)cc2C1)c1ccccc1`, with “inactive”; and `O=C(OCC(=O)N1CCN(C(=O)c2ccco2)CC1)c1ccc(Cl)c(Cl)c1`, with “inactive”; and `O=c1c2ccccc2nc2n1C(CSCc1cccc(C(F)(F)F)c1)CS2` (stereo not given), with 5.62 µM (active). `CC(O)(c1cccc(F)c1)c1nc(-c2ccc3c(c2)OCO3)cs1` (stereo not given): the Potency result was “inactive”. As to `COCC1CCCN(Cc2ccc3c(c2)CN(C(=O)c2ccnn2C)CCO3)C1` (stereo not given), the Potency entry was “inactive”. For `CCCCc1c(-c2ccc(Br)cc2)ncn1CCc1ccccc1OC`, the Potency is 35.5 µM (active). Regarding `CC1Cc2cc(S(=O)(=O)CCC(=O)Nc3ccc(F)c(Cl)c3)ccc2N1C(=O)C1CC1` (stereo not given), the Potency result is “inactive”. `CCc1nccn1S(=O)(=O)c1cc(Br)ccc1Br`: the Potency result was “inactive”. Turning to `Cc1sc2nc(-c3ccccc3F)oc(=O)c2c1C`, the Potency entry is “inactive”. As to `COc1ccc(-c2csc3nc(-c4ccccc4F)oc(=O)c23)cc1OC`, the Potency is 20 µM (active). Take `Cc1ccc(CNC(=O)c2c(O)nc3c(C)cccn3c2=O)cc1`: the Potency entry is “inactive”. Regarding `COc1ccccc1N1CCN(c2ncnc3sc(C)c(-c4ccccc4)c23)CC1`, the Potency is 20 µM (active). Take `Cc1cc(C)cc(NS(=O)(=O)c2cc3c(cc2C)NC(=O)CO3)c1`: the Potency result was “inactive”. As for `CCOC(=O)c1c(C)[nH]c(C)c1S(=O)(=O)N1CCC(C(=O)Nc2ccc(C)c(Cl)c2)CC1`, the Potency entry is “inactive”.

With `Cc1cccc2c3c(ccc12)C1=C(C(=O)C3=O)C(C)CO1` (stereo not given), the Potency result was “inactive”. Regarding `O=S(=O)(c1ccccc1)N1CCC2(CC1)CN(Cc1nccs1)C2`, the Potency result is “inactive”. Consider `Cc1cc2ccccc2n1CCNC(=O)c1ccc(F)cc1`, for which the Potency result was “inactive”. On to `CCCCCCCC/C=C\CCCCCCCC(=O)OC[C@H](CO)OC(C)=O`, for which the activity change, negative = inhibition is -19.7% [at 6.7 µM] (inactive).

As to `COc1ccccc1-c1ccnc(-n2ncc(C(=O)NCCc3ccncc3)c2C)n1`, the Potency entry was “inactive”.

Consider `Cc1cc(-c2ccnc(-n3ncc(C(=O)NCCc4ccncc4)c3C)n2)c(C)s1`, for which the Potency entry was “inactive”. For the compound `COc1ccc2[nH]cc(CCNc3nc(-c4cccc(NS(C)(=O)=O)c4)nc4ccccc34)c2c1`, the Potency entry was “inactive”. `CCOc1ccc(C)cc1S(=O)(=O)NC1CCCCCC1`: the Potency result was “inactive”. `Cc1cccc(N2CCN(C(=O)c3cnc(N4CCCC4)nc3C)CC2)c1C`: the Potency result is “inactive”. Consider `C#CCCCCCCCCCCCCCCCC(=O)O`, for which the Potency result is “inactive”. `Cc1ccc(S(=O)(=O)N2CCOCC2)cc1NC(=O)c1ccncc1`: the Potency result was “inactive”. On to `COC(=O)c1ccc(CN2CCCC(C(=O)Nc3cccc(-n4cnnn4)c3)C2)cc1` (stereo not given), for which the Potency was 28.2 µM (active). Consider `CCCCC/C=C\C/C=C\C/C=C\CCCCCCC(=O)NCCO`, for which the activity change, negative = inhibition is -10.3% [at 6.7 µM] (inactive).

In the case of `Cc1c(S(=O)(=O)O)oc2c1C(=O)C(=O)c1c-2ccc2c1CCCC2(C)C`, the Potency entry was “inactive”. Consider `O=C(O)C1CCN(c2ncnc3ccc(-c4ccccc4C(F)(F)F)cc23)CC1`, for which the Potency result was “inactive”.

For the compound `Cc1ccccc1CNC(=O)c1cccc(NC(=O)c2nsc3ccccc23)c1`, the Potency result is “inactive”. Regarding `CC(=O)c1c(C)[nH]c(C(=O)OCC(=O)NCCC(C)C)c1C`, the Potency result is “inactive”. The same measure, in the same setting: the same measure for `CC1OC(OCC2OC(Oc3c(-c4ccc(O)c(O)c4)oc4cc(O)cc(O)c4c3=O)C(O)C(O)C2O)[C@@H](O)C(O)C1O` (stereo not given in full): “inactive”; for `Cn1c(SCC(=O)N2CCCc3ccccc32)nc2ccccc2c1=O`: 12.6 µM (active); for `CCOc1ccccc1N(C)C(=O)c1cc2c(s1)-c1ccccc1OC2`: “inactive”. Consider `CCN(CC)S(=O)(=O)c1ccc2c(c1)N(CC(=O)NCC(C)c1ccccc1)C(=O)CO2` (stereo not given), for which the Potency entry is “inactive”. On to `Cc1ccc(C)c(N2CCN(C(=O)Cn3ncc4c(=O)oc5ccc(C)cc5c43)CC2)c1`, for which the Potency entry was “inactive”. `CC(C)=CCC/C(C)=C/CC/C(C)=C/CC/C(C)=C/CO`: the Potency result is “inactive”. In the case of `O=C(c1cccc(Cn2cccn2)c1)N1CCOc2c(cc(-c3csc4ccccc34)cc2OC2CCOC2)C1` (stereo not given), the Potency entry is “inactive”. On to `Cc1ccn(CCC(=O)N2c3ccccc3CC2C)n1` (stereo not given), for which the Potency result is “inactive”. In the case of `Cn1nnnc1SCCCNCc1cccc(OCc2ccc(Cl)cc2)c1`, the Potency entry was “inactive”. On to `CC(C)(CNC(=O)c1ccc(Cl)c(S(=O)(=O)N2CCc3ccccc3C2)c1)N1CCOCC1`, for which the Potency was 12.6 µM (active). The same measure, in the same setting: the same measure for `COc1ccc(C2=NS(=O)(=O)N(C)C(C(=O)NC(C)c3ccccc3)=C2)cc1` (stereo not given): “inactive”; for `NCCCCCC(=O)N/N=C/c1ccc2nccnc2c1`: “inactive”. For `Fc1ccc2[nH]c3c(N4CCSCC4)ncnc3c2c1`, the Potency is 3.16 µM (active).

As to `Cn1c(=O)c2c(SCC(=O)NCC3CCCO3)nc(-c3ccccc3F)nc2n(C)c1=O` (stereo not given), the Potency entry is “inactive”. As for `CC(=O)OCC(=O)[C@@]1(O)CCC2C3CCC4=CC(=O)CC[C@@]4(C)[C@]3(F)C(O)C[C@]21C` (stereo not given in full), the Potency result is “inactive”. Still for that read-out and setting: the same measure for `Cc1ccc(OCCCC(=O)N2CCOCC2)c(C)c1`: “inactive”; for `CCN(Cc1ccncc1)C(=O)[C@@H](CO)c1ccccc1`: “inactive”. As for `Cc1ccc(C)c(N2CCN(C(=O)Cn3nc(C)c4sc5ccccc5c4c3=O)CC2)c1`, the Potency result was “inactive”.

With `CC(=O)c1c(C)[nH]c(C(=O)Nc2cc(S(=O)(=O)N(C)C)ccc2C)c1C`, the Potency result was “inactive”. The same measure, in the same setting: then `Cc1cc(C)cc(-n2c(SCC(=O)NCC3CCCO3)nc3c([nH]c4ccccc43)c2=O)c1` (stereo not given), with “inactive”; and `COc1ccc(CNC(=O)c2c[nH]c3c(OC)cc(OC)cc3c2=O)cc1`, with “inactive”; and `O=C(Nc1cccc(NC(=O)N2CCN(c3ccccc3)CC2)c1)N1CCN(c2ccccc2)CC1`, with 25.1 µM (active). `CCC1CN(CCNC(=O)c2ccsc2)Cc2cc(OC)ccc2O1` (stereo not given): the Potency result is “inactive”.
